# Test results reported in PubChem BioAssay (NCATS).
# Results filed as inconclusive are left out. Activity calls are given as the source filed them. Calls come from the whole dose curve; as a rule, active = well fitted inhibition curve with a large enough effect; inconclusive = small, poorly fitted or top-dose-only effect; inactive = flat fitted curve, though single readings scatter.
# System: HEK293
# Assay: Cytotoxic Profiling of Annotated Libraries Using Quantitative High-Throughput Screening (AID 1296008); note: nearly all actives have a fitted effect of over 60% in size
# Conditions: Five cell lines viability, CellTiter-Glo ATP luminescence, 48-72 h; max response: hits give low values
# In short: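 Cells exposed to compounds for 48 or 72 hr at 37 degrees Celsius. Viability read as ATP-coupled luminescence with CellTiter-Glo after 10 min at room temperature.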
row,SMILES,outcome
1,C=CC1C(O[C@@H]2O[C@H](CO)[C@@H](O)[C@H](O)[C@H]2O)OC=C(C(=O)OC)C1CC(=O)O (some centres undefined),inactive
2,CC(C)(O)c1ccc2c(c1)C(O)CC1C(C)(C(=O)O)CCCC21C (centres undefined),inactive
3,CC(C)(O)C1CCC2(C)C3C(O)C4C(C13)C42CO (centres undefined),inactive
4,O=c1ccn(C2OC(CO)C(O)C2O)c(=O)[nH]1 (centres undefined),inactive
5,CCCC(N[C@@H](C)C(=O)N1[C@H](C(=O)O)C[C@@H]2CCCC[C@@H]21)C(=O)OCC (some centres undefined),inactive
6,CCC[C@@H]1C[C@@H](C(=O)N[C@@H]([C@H]2O[C@H](SC)[C@H](O)[C@@H](O)[C@@H]2O)[C@@H](C)O)N(C)C1,inactive
7,COc1cc([C@H]2OC[C@@H]3[C@@H](c4ccc(O[C@@H]5O[C@H](CO)[C@@H](O)[C@H](O)[C@H]5O)c(OC)c4)OC[C@]23O)ccc1O,inactive
8,O=C(OCc1cccc(O)c1O[C@@H]1O[C@H](CO)[C@@H](O)[C@H](O)[C@H]1O)C1(O)C(=O)C2C=CC1C1C=CC(=O)C(O)(C(=O)OCc3cccc(O)c3O[C@@H]3O[C@H](CO)[C@@H](O)[C@H](O)[C@H]3O)C21 (some centres undefined),inactive
9,COC(=O)CC[C@@H](C)[C@H]1CC[C@H]2[C@@H]3CC(=O)[C@H]4C[C@H](OC(C)=O)CC[C@]4(C)[C@H]3CC[C@]12C,inactive
10,FC(F)(F)c1cc(C(F)(F)F)c2ccc3nc(-c4nnco4)cn3c2n1,inactive
11,COc1c(C)c2c(c(O)c1C/C=C(\C)CC/C=C(\C)CCC(=O)O)C(=O)OC2,inactive
12,CC[C@@H](c1ccc(F)c(F)c1)n1c(C(=O)OC)c(-c2ccno2)[nH]c1=S,inactive
13,CC(C)=CCC/C(C)=C/CC/C(C)=C/CC[C@]1(C)CCc2cc(O)cc(C)c2O1,inactive
14,CC1=CC(=O)CC(C)(C)C1CCC(C)OC1OC(COC(=O)c2cc(O)c(O)c(O)c2)C(O)C(O)C1O (centres undefined),inactive
15,COc1ccc(/C=C/C(=O)O[C@H]2[C@@H]3C=CO[C@@H](O[C@@H]4O[C@H](CO)[C@@H](O)[C@H](O)[C@H]4O)[C@@H]3[C@@]3(CO)O[C@@H]23)cc1O,inactive
16,Cc1ncc([N+](=O)[O-])n1CC(O)CN1CCOCC1 (centres undefined),inactive
17,C=CC(C)(O)CC/C=C(/C)C(=O)OC1C(OC2OCC(OC3OC(CO)C(O)C(O)C3O)C(OC3OCC(O)C(OC4OC(C)C(O)C(O)C4O)C3O)C2O)COC(OC(=O)C23CCC(C)(C)CC2C2=CCC4C5(C)CCC(OC6OC(CO)C(OC7OC(CO)C(O)C(OC8OCC(O)C(O)C8O)C7O)C(O)C6O)C(C)(C)C5CCC4(C)C2(C)CC3O)C1O (centres undefined),inactive
18,O=C1C[C@@H](c2ccc(O)cc2)Oc2cc(O)ccc21,inactive
19,CC(C)CC(=O)n1cc(C(N)=O)c(=O)cc1C(O)c1ccccc1 (centres undefined),inactive
20,COc1cc([C@H]2OC[C@]3(OC(C)=O)[C@@H](c4ccc(O[C@@H]5O[C@H](CO)[C@@H](O)[C@H](O)[C@H]5O)c(OC)c4)OC[C@H]23)ccc1O,inactive

row,SMILES,outcome
1,CC(C)=CCc1ccc(Oc2c(O)cc(C)cc2CO)c(C(=O)O)c1O,inactive
2,O=C(O)CCc1cccc(O[C@@H]2O[C@H](CO)[C@@H](O)[C@H](O)[C@H]2O)c1O,inactive
3,COC(=O)[C@@]1(O)C=CC[C@@H]2[C@@]3(C)C[C@@H](c4ccoc4)OC(=O)[C@H]3CC[C@]21C,inactive
4,CC(C)CC(=O)OC[C@H]1O[C@@](COC(=O)CC(C)C)(O[C@H]2O[C@H](CO)[C@@H](O)[C@H](O)[C@H]2O)[C@@H](OC(=O)CC(C)C)[C@@H]1OC(=O)CC(C)C,inactive
5,C=CC(C)(C)O[C@@H]1O[C@H](CO[C@@H]2OC[C@](O)(CO)[C@H]2O)[C@@H](O)[C@H](O)[C@H]1O,inactive
6,CCC(C)/C=C(C)/C=C/C1=CC2=C(Cl)C(=O)C(C)(OC(C)=O)C(=O)C2=CN1C1CCCCN(C(CCC(N)=O)C(=O)O)C1=O (centres undefined),inactive
7,CN[C@@H]1[C@@H](O)[C@@H](O[C@@H]2[C@@H](O)[C@H](O[C@H]3O[C@H](CN)[C@@H](O)[C@H](O)[C@H]3O)[C@@H](N)C[C@H]2NC(=O)[C@@H](O)CN)OC[C@]1(C)O,inactive
8,O=C(O)C[C@@H](NC(=O)c1cc(-c2ccc(-c3ccncc3)cc2)cs1)c1ccccc1,inactive
9,CC(CCC1(O)OC2CC3C4CCC5CC(O[C@@H]6O[C@H](CO)[C@@H](O)[C@H](O)[C@H]6O[C@@H]6OC[C@@H](O)[C@H](O)[C@H]6O)C(O)CC5(C)C4CCC3(C)C2C1C)CO[C@@H]1O[C@H](CO)[C@@H](O)[C@H](O)[C@H]1O (some centres undefined),inactive
10,O=C(O[C@H]1[C@@H]2C[C@@H]3OC[C@@](O)([C@H]2[C@H](O[C@@H]2O[C@H](CO)[C@@H](O)[C@H](O)[C@H]2O)O3)[C@@H]1O)c1ccccc1,inactive
11,C[C@H]1C[C@H]2[C@@H]3CCC4=CC(=O)C=C[C@]4(C)[C@@]3(F)[C@@H](O)C[C@]2(C)[C@@]1(O)C(=O)COP(=O)(O)O,inactive
12,CCOC(=O)c1ccc(N(C)c2csc(-c3ccccc3)n2)cc1,inactive
13,C[C@@H]1C[C@H](O[C@@H]2O[C@H](CO[C@@H]3OC[C@](O)(CO)[C@H]3O)[C@@H](O)[C@H](O)[C@H]2O)CC(C)(C)[C@H]1/C=C/[C@@H](C)O,inactive
14,Oc1ccc([C@H]2COc3cc(O)ccc3C2)cc1,inactive
15,CC(C)(C)c1cc(CN2CCN(CC(O)c3ccc(Cl)cc3)CC2)cc(C(C)(C)C)c1O (centres undefined),inactive
16,COc1cc(C2c3cc(O)c(OC)cc3CC(CO)C2CO)ccc1O (centres undefined),inactive
17,O=C1Nc2ccc(O)cc2O[C@H]1O[C@@H]1O[C@H](CO)[C@@H](O)[C@H](O)[C@H]1O,inactive
18,Clc1ccc2c(c1)C1=NCCN1c1c(-c3noc(C4CC4)n3)ncn1-2,inactive
19,C=C[C@H]1[C@H](O[C@@H]2O[C@H](CO)[C@@H](O)[C@H](O)[C@H]2O)OC=C(C(=O)OC)[C@H]1C[C@@H]1N[C@H](C(=O)O)Cc2c1[nH]c1ccccc21,inactive
